# Screening results from PubChem BioAssay.
# Cardio protect = cardioprotection against H2O2-induced cell death, primary screen, uHTS, H9c2 cells, ATPLite luminescence; protection from H2O2 cell death, % at 20 µM; H9c2 cardiomyocytes, H2O2 injury protection, 2 h; 360,000 tested, 0.63% active; AID 588492, 2011;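 active = compounds giving at least 50% protection of heart cells from peroxide-induced death in the single-dose screen, raw or plate-pattern-corrected value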;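 also: 0% = DMSO wells with peroxide and 100% = DMSO wells without peroxide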
# PLCg1 inh = PLC-gamma1 enzyme inhibitors, primary screen, biochemical, fluorescence, purified enzyme; 1-phosphatidylinositol 4,5-bisphosphate phosphodiesterase gamma-1 (Homo sapiens), P19174; fluorogenic substrate; inhibition, % at 12.2 µM; 370,000 tested, 0.84% active; AID 720700, 2013; in the data active = inhibition above about 9.5%
# FAS-TE inh = FAS thioesterase domain inhibitors, primary screen, biochemical, fluorescence intensity, uHTS. Fatty acid synthase (Homo sapiens), P49327. recombinant FAS-TE, OMFH fluorogenic substrate, fluorescence endpoint. AID 602261, 2012. inhibition, % at 15 µM. 360,000 tested, 0.67% active;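 active = compounds whose normalised, plate-corrected inhibition of enzyme fluorescence in the single-dose primary screen is 50% or more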;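 also: 0% = DMSO with enzyme and 100% = substrate without enzyme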
# PLC-beta3 inh = human PLC-beta3 inhibitors, primary screen, biochemical, fluorescence | Purified PLC-beta3, fluorogenic substrate | 370,000 tested, 0.18% active | 1-phosphatidylinositol 4,5-bisphosphate phosphodiesterase beta-3 (Homo sapiens), Q01970 | inhibition, % at 12.2 µM; in the data active = inhibition above about 11%;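 also: 0% = median of compound wells on plate and 100% = full blocker control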
# An asterisk follows results filed as active; i = inactive; . = no result shown. Shown are actives, neighbours in structure and some others; about 2.2% of the full set was active somewhere.
SMILES,Cardio protect,PLCg1 inh,FAS-TE inh,PLC-beta3 inh
O=C1c2ccccc2NC(c2ccc(Cl)cc2Cl)N1O (stereo unspecified),61*,-13,-14,-8
CCOC(=O)c1nn(-c2cccc(OC)c2)c2nc(Nc3ccccc3)cc(=O)n12,52*,-14,-15,-19
CC(OC(=O)Cn1[nH]c(=O)c2ccccc2c1=O)C(=O)Nc1ccc(F)cc1Cl (stereo unspecified),67*,4,-3,-2
Cn1c(=O)n(C)c2cc(S(=O)(=O)N3CCOCC3)ccc21,-4,4,-8,5
CCCNC(=O)NC(=O)CN1C(=O)NC(C)(c2ccc3ccccc3c2)C1=O (stereo unspecified),6,2,-4,-6
Cn1cc(C(=O)c2ccc(Cl)cc2Cl)cc1C(=O)N/N=C(\N)COc1ccc(Cl)cc1Cl,86*,12*,48,-1
CC(C)(C)c1nnc(N/N=C/c2cc(Br)ccc2O)n(N)c1=O,76*,-7,47,-7
Cc1ccc(C)c(NC(=S)N2CCC(NC(=O)C3CCCCC3)CC2)c1,2,2,-6,-6
CN(C(=O)Cn1nc(C(=O)O)c2ccccc2c1=O)C1(C#N)CCCCC1,57*,2,-9,2
O=C(Cn1[nH]c(=O)c2ccccc2c1=O)N1CCN(S(=O)(=O)c2ccc(Cl)cc2)CC1,74*,-3,-4,0
O=C(CSc1ccc(-c2ccccn2)nn1)N1CCCc2ccccc21,52*,-1,1,2
COCCCNC(=O)c1c(N)n(-c2cccc(S(N)(=O)=O)c2)c2nc3ccccc3nc12,15,i,3,i
O=C(Cc1cccc(NC(=O)C2CCN(C(=O)C3CCCC3)CC2)c1)Nc1cccc(C(=O)N2CCOCC2)c1,2,0,-6,-4
O=[N+]([O-])c1cc(-c2nnc(Nc3ccc(O)cc3)c3ccccc23)ccc1N1CCOCC1,24,2,16,4
CN(CCO)C(=O)c1nc[nH]c1C(=O)N1CCN(c2ccccc2)CC1,.,0,.,3
O=C(c1cccc(S(=O)(=O)N2CCCCC2)c1)N1CCCCC1,0,3,-3,2
COc1ccccc1OCCSc1nc2ccccc2n1CC(N)=O,-5,-1,-9,-1
O=C(Nc1ccc(Oc2cccnc2)cc1)c1cccc([N+](=O)[O-])c1,-3,.,57*,.
CCCCNC(=O)C1CC(c2cccc([N+](=O)[O-])c2)=NO1 (stereo unspecified),7,-1,33,4
C(=N\Nc1nc2ccccc2[nH]1)/c1cccc2nccnc12,51*,2,-8,-8
O=C(CCc1nc2ccccc2c(=O)[nH]1)OCc1nnc(-c2ccccc2)o1,75*,0,-2,3
CCOC(=O)c1sc(=S)n(C)c1NC(=O)c1ccc(OC)cc1,6,-1,4,-4
OCC(O)CN1CCCC1 (stereo unspecified),-2,1,-7,-9
CCOC(=O)c1cnc2cc(-c3ccc(C)cc3)nn2c1C,-8,-23,12,-38
Cc1cc(C(=O)N2CCN(c3ccccc3)CC2)no1,-3,.,-6,.
SMILES,Cardio protect,PLCg1 inh,FAS-TE inh,PLC-beta3 inh
CCOc1ccc(CCNC(=O)c2cc3c(C)nccc3[nH]c2=O)cc1OCC,72*,1,-1,3
CN(C)CCCN1c2ccccc2Sc2ccccc21,50*,1,2,-1
Cc1ccsc1C(=O)OCc1cc(=O)n2ccsc2n1,31,-6,-1,-5
O=C1NC[C@H](c2ccccc2)OC(=O)[C@@H](Cc2ccc(F)cc2)C/C=C\C[C@H]1CC(=O)N(CCO)Cc1ccccc1,44,6,36,5
CCCCn1c(N)c(N(CCOC)C(=O)c2cc(-c3ccc(OC)cc3)nc3ccccc23)c(=O)[nH]c1=O,-4,-146,5,-151
O=C(COc1ccccc1)NCC(=O)N/N=C/c1ccc(O)cc1O,60*,-12,-2,-18
CC(C)CC1C(=O)N(Cc2cn(CC3CCCCC3)nn2)CCS(=O)(=O)N1Cc1ccc(-c2ccncc2)cc1 (stereo unspecified),8,2,-3,3
NC(=O)c1c(NC(=O)Cn2nc(C(=O)O)c3ccccc3c2=O)sc2c1CCC2,54*,0,-2,-6
CCOC(=O)c1sc(Nc2ccc(OCC)cc2)nc1C,-7,-59,11,-76
C#C[C@]1(O)CC[C@H]2[C@@H]3CCC4=Cc5oncc5C[C@]4(C)[C@H]3CC[C@@]21C,8,-2,18,-1
Cc1ccc(NC(=O)CCCc2nc3ccccc3c(=O)[nH]2)c(Cl)c1,63*,1,-1,0
O=C(Nc1ccc(N2CCOCC2)cc1)Nc1ccc2nc(-c3ccco3)c(-c3ccco3)nc2c1,63*,-56,11,-82
Cc1cc(C)cc(N(CCC#N)C(=O)COC(=O)Cn2[nH]c(=O)c3ccccc3c2=O)c1,77*,0,-1,0
O=C(CCc1ccccc1)N[C@H]1[C@H](O)CCC[C@]12C(=O)N(Cc1ccccc1)c1ccccc12,.,1,.,-2
COc1ccc(NC(=O)N(CCCN(C)C)Cc2cc3cc(OC)ccc3[nH]c2=O)cc1,51*,-16,-8,-12
CCn1c(=O)cc(OCC(=O)Nc2ccccc2C#N)c2ccccc21,60*,-3,-6,-3
COC(=O)Sc1nc(N2CCOCC2)c2c(c1C#N)CC(C)(C)OC2,55*,-1,-2,-3
COc1ccccc1C(O)P(=O)(OCC(C)C)c1ccc(N(C)C)cc1 (stereo unspecified),0,1,-3,-6
CCOC1(OCC)OC(c2ccccc2)=C(C#N)C(C=Cc2ccccc2)C1(OCC)OCC (stereo unspecified),-5,4,21,9
CCC[C@@H](CN1CCC[C@H]1CN1C(N)=NC[C@H]1CC(C)C)N1C[C@@H](Cc2ccccc2)N(CCc2ccc(Cl)c(Cl)c2)C1=N,2,6,-79,12*
C=CCn1cnc2c(c1=O)c1nc3ccccc3nc1n2/N=C/c1cccc(OC)c1OC,74*,2,-1,2
CC1CC(C(=O)Nc2ccccc2)C(=O)O1 (stereo unspecified),3,2,-6,-4
O=C(c1ccc(S(=O)(=O)N2CCCC2)cc1)N1CCC(CN2C(=O)c3cccc4cccc(c34)C2=O)CC1,7,0,3,-3
CC(=O)Nc1ccc(N/C(=N\S(=O)(=O)c2ccccc2)c2ccccc2)cc1,12,3,-4,-2
Cn1c(=O)c2c(nc(CN3CCN(C(=O)c4ccco4)CC3)n2CCCc2ccccc2)n(C)c1=O,52*,-3,5,-7
CC(=O)Nc1ccc(N(C(=O)CNC(=O)c2ccco2)C(C(=O)NC2CCCC2)c2ccco2)cc1 (stereo unspecified),3,5,-1,-6
Cc1nnc2ccc(-c3cccc(NC(=O)c4ccc(Br)o4)c3)nn12,49,-3,-3,-12
